The results in this text go back to the supplement of paper PMC10849652.

About 7,900 targets were measured; listed, in parts, are those with a hit and a random draw of the rest. About 0.6% of all pairs of compound and target were hits.

UniProt P34913, sequence (P34913 whole entry, looked up): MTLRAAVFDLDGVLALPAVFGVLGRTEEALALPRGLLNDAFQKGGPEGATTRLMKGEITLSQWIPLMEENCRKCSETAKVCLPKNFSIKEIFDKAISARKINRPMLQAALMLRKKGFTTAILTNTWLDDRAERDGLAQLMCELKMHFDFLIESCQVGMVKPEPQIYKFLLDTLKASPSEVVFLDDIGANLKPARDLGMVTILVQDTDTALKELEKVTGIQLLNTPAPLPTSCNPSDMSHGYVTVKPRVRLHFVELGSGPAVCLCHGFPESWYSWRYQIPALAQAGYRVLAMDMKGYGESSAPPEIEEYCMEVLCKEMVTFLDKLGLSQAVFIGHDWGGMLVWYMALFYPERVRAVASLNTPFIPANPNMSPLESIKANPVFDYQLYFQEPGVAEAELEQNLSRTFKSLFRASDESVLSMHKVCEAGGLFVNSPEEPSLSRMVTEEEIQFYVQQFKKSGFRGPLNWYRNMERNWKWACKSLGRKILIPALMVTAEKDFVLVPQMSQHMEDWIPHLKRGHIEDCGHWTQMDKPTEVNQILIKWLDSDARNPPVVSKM
UniProt Q8TCE6, sequence (Q8TCE6 whole entry, looked up): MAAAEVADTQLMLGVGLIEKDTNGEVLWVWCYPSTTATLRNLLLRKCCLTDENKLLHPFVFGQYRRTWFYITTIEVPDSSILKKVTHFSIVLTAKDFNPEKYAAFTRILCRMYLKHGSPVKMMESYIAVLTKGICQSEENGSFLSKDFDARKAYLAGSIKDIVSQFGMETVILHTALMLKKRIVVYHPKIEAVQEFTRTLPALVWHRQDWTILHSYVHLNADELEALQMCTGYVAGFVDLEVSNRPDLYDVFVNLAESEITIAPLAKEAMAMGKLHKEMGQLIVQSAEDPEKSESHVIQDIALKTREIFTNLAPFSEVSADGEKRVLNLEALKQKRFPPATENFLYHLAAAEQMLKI
UniProt P09668, sequence (P09668 whole entry, looked up): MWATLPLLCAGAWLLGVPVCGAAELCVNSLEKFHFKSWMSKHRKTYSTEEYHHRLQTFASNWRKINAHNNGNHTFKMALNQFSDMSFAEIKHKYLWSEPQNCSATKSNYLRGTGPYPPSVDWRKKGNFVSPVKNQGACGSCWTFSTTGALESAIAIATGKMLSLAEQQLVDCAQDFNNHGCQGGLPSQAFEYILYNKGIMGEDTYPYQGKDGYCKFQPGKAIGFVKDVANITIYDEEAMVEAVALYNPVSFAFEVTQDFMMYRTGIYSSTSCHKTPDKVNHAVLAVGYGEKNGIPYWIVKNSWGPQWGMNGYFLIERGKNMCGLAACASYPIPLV
UniProt Q16850, sequence (Q16850 whole entry, looked up): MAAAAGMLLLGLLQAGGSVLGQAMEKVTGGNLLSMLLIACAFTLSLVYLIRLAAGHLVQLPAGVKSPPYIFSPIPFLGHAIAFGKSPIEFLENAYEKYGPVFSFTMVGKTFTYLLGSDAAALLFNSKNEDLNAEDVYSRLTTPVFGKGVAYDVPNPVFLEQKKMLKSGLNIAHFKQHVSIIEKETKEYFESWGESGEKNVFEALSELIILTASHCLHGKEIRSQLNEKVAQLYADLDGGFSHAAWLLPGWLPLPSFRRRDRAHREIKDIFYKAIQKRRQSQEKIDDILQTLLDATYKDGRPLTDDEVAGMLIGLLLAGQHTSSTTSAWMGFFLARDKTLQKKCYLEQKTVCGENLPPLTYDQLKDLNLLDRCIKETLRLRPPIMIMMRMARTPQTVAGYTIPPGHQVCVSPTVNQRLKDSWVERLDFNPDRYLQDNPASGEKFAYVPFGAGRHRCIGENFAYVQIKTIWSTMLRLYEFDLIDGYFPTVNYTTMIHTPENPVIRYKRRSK
UniProt Q8NBA8, sequence (Q8NBA8 whole entry, looked up): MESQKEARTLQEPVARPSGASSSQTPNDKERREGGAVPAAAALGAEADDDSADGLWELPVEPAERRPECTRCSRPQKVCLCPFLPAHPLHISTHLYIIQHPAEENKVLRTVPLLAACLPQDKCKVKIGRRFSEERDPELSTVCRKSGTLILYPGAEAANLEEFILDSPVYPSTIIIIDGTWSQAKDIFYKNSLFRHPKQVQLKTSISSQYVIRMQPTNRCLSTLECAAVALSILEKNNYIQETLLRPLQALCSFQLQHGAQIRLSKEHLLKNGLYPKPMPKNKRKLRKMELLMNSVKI
UniProt Q9Y5Q0, sequence (Q9Y5Q0 whole entry, looked up): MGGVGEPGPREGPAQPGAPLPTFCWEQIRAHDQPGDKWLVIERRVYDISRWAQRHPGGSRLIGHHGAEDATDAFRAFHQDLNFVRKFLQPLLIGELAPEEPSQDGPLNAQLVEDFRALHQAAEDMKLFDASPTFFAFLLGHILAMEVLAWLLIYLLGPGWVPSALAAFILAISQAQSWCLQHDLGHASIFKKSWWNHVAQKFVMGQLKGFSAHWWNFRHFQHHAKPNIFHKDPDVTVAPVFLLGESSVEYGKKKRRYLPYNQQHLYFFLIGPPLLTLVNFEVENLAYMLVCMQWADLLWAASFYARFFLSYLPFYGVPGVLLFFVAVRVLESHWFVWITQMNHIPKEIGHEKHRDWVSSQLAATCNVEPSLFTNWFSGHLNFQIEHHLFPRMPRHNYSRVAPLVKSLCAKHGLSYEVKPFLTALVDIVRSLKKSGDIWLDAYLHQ
UniProt P50570, sequence (P50570 whole entry, looked up): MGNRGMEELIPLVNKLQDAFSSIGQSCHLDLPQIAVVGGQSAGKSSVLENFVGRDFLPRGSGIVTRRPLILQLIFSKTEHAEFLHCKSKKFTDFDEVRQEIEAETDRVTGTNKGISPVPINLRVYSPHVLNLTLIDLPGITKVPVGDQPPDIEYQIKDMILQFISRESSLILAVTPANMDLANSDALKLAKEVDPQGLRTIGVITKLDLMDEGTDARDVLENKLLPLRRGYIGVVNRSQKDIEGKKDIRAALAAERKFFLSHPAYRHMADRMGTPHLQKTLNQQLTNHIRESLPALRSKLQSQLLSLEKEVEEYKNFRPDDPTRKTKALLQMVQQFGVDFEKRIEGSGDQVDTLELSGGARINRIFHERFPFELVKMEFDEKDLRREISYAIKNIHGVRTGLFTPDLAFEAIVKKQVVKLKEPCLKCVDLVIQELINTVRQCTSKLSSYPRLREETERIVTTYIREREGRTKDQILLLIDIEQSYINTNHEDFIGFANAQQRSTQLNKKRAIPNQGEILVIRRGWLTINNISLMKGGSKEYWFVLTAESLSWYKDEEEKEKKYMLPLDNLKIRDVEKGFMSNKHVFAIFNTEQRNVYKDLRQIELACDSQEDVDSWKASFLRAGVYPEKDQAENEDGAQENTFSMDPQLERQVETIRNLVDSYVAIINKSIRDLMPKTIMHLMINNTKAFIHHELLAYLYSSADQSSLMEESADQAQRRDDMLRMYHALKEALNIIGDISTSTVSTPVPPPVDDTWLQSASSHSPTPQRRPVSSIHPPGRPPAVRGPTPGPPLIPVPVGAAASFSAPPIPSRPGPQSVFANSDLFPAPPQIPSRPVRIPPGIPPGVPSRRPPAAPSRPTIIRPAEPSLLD
UniProt Q13948, sequence (Q13948 whole entry, looked up): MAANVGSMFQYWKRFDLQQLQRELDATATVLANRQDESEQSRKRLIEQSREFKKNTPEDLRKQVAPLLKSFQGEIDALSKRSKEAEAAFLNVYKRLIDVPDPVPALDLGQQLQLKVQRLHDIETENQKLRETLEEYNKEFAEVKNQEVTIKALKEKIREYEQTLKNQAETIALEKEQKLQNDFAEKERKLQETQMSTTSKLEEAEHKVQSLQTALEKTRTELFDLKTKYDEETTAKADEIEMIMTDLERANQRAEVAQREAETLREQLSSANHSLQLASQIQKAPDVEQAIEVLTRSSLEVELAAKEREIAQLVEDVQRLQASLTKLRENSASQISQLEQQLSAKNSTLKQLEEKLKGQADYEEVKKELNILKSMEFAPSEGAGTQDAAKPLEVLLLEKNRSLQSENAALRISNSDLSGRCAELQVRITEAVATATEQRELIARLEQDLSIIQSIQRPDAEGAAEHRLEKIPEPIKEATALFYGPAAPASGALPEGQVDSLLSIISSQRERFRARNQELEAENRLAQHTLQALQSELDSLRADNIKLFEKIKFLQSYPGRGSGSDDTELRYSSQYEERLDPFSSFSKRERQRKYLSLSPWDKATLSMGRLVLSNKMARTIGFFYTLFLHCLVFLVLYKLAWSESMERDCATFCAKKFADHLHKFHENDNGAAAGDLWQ
UniProt Q16643, sequence (Q16643 whole entry, looked up): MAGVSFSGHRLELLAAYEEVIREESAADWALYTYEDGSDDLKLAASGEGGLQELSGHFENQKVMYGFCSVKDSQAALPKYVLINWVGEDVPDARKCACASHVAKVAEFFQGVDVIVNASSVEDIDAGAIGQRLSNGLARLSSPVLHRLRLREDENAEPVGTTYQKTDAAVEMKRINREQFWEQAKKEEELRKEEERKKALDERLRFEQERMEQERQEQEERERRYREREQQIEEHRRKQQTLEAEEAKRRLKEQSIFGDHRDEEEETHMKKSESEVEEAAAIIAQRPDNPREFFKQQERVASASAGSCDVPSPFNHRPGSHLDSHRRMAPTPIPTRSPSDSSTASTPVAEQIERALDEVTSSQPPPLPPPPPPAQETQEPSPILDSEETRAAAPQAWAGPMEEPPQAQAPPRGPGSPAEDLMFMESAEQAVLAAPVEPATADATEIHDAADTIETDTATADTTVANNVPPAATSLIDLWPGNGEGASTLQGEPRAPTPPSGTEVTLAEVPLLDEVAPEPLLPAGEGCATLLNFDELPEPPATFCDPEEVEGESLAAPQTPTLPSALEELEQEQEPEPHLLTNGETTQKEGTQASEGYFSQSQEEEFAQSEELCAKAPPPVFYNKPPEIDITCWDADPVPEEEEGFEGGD
UniProt O60888, sequence (O60888 whole entry, looked up): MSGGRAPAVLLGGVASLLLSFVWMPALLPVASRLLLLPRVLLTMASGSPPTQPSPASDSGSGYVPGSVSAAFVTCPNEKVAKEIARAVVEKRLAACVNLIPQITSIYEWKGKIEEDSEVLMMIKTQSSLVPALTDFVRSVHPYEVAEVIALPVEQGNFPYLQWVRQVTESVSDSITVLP

Compound in this assay: c1cn2cc(-c3ccc4cn[nH]c4c3)nc(Nc3ccc(N4CCOCC4)cc3)c2n1 [entospletinib]
Briefly: log2 fold change, soluble protein after heating vs DMSO (PISA); higher = thermal stabilisation; K562 cells, 10 uM, 30 min; active = over 0.2 and 3.5 SD of the protein, either way, in both replicates (recomputed). In outline:
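K562 cells (2×10^6 cells/mL) were treated with 10 μM compound for 30 min, and aliquots were heated for 3 min over 48°C-58°C. Pooled aliquots were extracted in PBS with 0.5% NP-40 at 4°C, and the supernatant after 21,000xg for 90 min was measured by TMTpro 16plex LC-MS/MS with channel sums equalised. Reported thermal stability, relative to control samples and from duplicates, is a log2 fold change.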
With CTSH (UniProt P09668), the log2 fold change is -0.021 (inactive).

As to DENND10 (UniProt Q8TCE6), the log2 fold change was -0.006 (inactive).

DCAF12 (UniProt Q5T6F0): the log2 fold change is 0.025 (inactive).

Regarding EIF4A1 (UniProt P60842), the log2 fold change is -0.083 (inactive).

As to EIF3J (UniProt O75822), the log2 fold change was -0.005 (inactive).

In the case of CYP24A1 (UniProt Q07973), the log2 fold change was 0.019 (inactive).

On to DNAJC7 (UniProt Q99615), for which the log2 fold change is -0.034 (inactive).

For the target ELOVL5 isoform 2 (UniProt Q9NYP7), the log2 fold change was 0.063 (inactive).

Take DTWD2 (UniProt Q8NBA8): the log2 fold change is 0.127 (inactive).

As to EEF1G isoform 2 (UniProt P26641), the log2 fold change was -0.012 (inactive).

For DMAC1 (UniProt Q96GE9), the log2 fold change was 0.073 (inactive).

In the case of DDX4 (UniProt Q9NQI0), the log2 fold change was 0.276 (inactive).

On to CYBA (UniProt P13498), for which the log2 fold change is 0.069 (inactive).

In the case of DNAJC1 (UniProt Q96KC8), the log2 fold change was 0.015 (inactive).

With DNAJC19 (UniProt Q96DA6), the log2 fold change is 0.026 (inactive).

Turning to FAM118B (UniProt Q9BPY3), the log2 fold change was -0.011 (inactive).

As to CUEDC2 (UniProt Q9H467), the log2 fold change is 0.01 (inactive).

Turning to CUX1 isoform 2 (UniProt Q13948), the log2 fold change was -0.019 (inactive).

As for CYP51A1 (UniProt Q16850), the log2 fold change is 0.093 (inactive).

For the target ETNK1 (UniProt Q9HBU6), the log2 fold change was -0.008 (inactive).

As for ECH1 (UniProt Q13011), the log2 fold change was 0.024 (inactive).

For the target DHCR24 (UniProt Q15392), the log2 fold change is -0.016 (inactive).

For the target EOGT (UniProt Q5NDL2), the log2 fold change was 0.005 (inactive).

With CTSL (UniProt P07711), the log2 fold change is 0.091 (inactive).

Consider CTSV (UniProt O60911), for which the log2 fold change is 0.013 (inactive).

Take DBN1 isoform 3 (UniProt Q16643): the log2 fold change is -0.038 (inactive).

As for EPHX2 (UniProt P34913), the log2 fold change is 0.05 (inactive).

In the case of ELAC1 (UniProt Q9H777), the log2 fold change is 0.069 (inactive).

With DOHH (UniProt Q9BU89), the log2 fold change was 0.1 (inactive).

Take FAM241A (UniProt Q8N8J7): the log2 fold change is -0.008 (inactive).

For the target CUTA isoform 2 (UniProt O60888), the log2 fold change is -0.027 (inactive).

For the target DDX5 (UniProt P17844), the log2 fold change was -0.019 (inactive).

On to FADS3 (UniProt Q9Y5Q0), for which the log2 fold change was 0.035 (inactive).

Regarding EHBP1 (UniProt Q8NDI1), the log2 fold change was -0.082 (inactive).

Consider DNM2 isoform 4 (UniProt P50570), for which the log2 fold change was -0.257 (inactive).
